Results filed as inconclusive are left out. Unmarked numbers belong to inactive results. Calls of active or inactive are those of the source. Unless noted, calls come from the whole dose curve; as a rule, active = well fitted curve in the direction sought with a large enough effect in the repeat runs; inconclusive = weak or mixed curves; inactive = no such curve, though single readings can be large; an effect the other way counts as inactive or inconclusive.
Potency is the fitted concentration of half-maximal effect.

Cytochrome P450 2C9 (Homo sapiens), sequence (P11712 whole entry, looked up): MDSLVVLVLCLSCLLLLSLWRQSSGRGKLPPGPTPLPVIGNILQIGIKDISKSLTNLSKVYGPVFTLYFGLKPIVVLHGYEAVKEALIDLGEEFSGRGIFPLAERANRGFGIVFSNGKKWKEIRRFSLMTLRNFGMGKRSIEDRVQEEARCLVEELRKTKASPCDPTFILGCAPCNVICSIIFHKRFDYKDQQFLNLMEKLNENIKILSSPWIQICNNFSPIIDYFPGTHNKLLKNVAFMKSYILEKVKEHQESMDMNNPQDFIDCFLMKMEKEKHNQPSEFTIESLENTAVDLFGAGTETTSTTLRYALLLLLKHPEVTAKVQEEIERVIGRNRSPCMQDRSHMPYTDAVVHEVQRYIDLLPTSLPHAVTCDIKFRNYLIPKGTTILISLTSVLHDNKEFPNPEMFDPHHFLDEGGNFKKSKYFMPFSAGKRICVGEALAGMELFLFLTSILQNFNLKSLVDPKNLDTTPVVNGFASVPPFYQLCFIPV
Cytochrome P450 3A4 (Homo sapiens), sequence (P08684 whole entry, looked up): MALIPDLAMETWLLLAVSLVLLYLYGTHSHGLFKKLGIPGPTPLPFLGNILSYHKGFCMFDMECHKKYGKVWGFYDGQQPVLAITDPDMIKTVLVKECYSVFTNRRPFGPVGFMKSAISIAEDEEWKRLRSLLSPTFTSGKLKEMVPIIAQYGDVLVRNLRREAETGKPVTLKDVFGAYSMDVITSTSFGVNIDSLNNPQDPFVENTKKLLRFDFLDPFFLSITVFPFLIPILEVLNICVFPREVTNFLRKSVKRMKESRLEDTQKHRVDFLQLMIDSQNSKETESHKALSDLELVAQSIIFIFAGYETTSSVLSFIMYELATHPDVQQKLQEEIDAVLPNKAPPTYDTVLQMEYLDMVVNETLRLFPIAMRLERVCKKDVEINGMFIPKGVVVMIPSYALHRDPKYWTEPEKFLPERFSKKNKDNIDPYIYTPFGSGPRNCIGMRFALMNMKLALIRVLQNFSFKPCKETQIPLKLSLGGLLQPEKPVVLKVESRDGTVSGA

The first test has as its target Cytochrome P450 3A4 (Homo sapiens) (UniProt P08684). The test is described as follows: Cytochrome P450 family 3 subfamily A member 4 (CYP3A4) small molecule antagonists: luciferase qHTS assay (AID 1645841). Note: nearly all actives have a fitted effect of over 45% in size. To be noted: P450-Glo CYP3A4 enzyme assay, luciferin luminescence; series mostly up to 57.4 µM; activity change, negative = inhibition: at the top concentration. In a few lines:
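P450-Glo CYP3A4 enzyme with proluciferin substrate preincubated 10 min with compound at room temperature, then NADPH regeneration 1 h. Luciferin detection reagent added for 20 min; luminescence recorded. Ketoconazole positive control.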
Background: qHTS replaces the single test concentration by a dilution series.
Turning to `Cc1cc(Nc2ncc3cc(-c4c(Cl)cccc4Cl)c(=O)n(C)c3n2)ccc1F`, the “activity change, negative = inhibition” value was 20%.

In the case of `COc1ccc(-n2[nH]c(=O)c3[nH]c4cc(Cl)ccc4c(=O)c3c2=O)c(C)c1`, the “activity change, negative = inhibition” value is 26.5%.

Turning to `c1cc(OCCCN2CCCCC2)ccc1CN1CCCCC1`, the “activity change, negative = inhibition” value was 23.9%.

Regarding `CCC(CC)C(=O)Nc1sc2c(c1C#N)CCC(C(C)(C)CC)C2` (stereo not given), the Potency was 9.52 µM (active).

As for `CC1CCCCN1S(=O)(=O)c1ccc(N2CCCC2=O)cc1` (stereo not given), the “activity change, negative = inhibition” value is 41.2%.

For a further test, the target named is Cytochrome P450 2C9 (Homo sapiens) (UniProt P11712). As to the kind of experiment: Cytochrome P450 family 2 subfamily C member 9 (CYP2C9) small molecule antagonists: luciferase biochemical (cell-free) qHTS assay (AID 1645842). For activity change, negative = inhibition: % is set by controls: 0 for no effect and ±100 for the full control effect. Note: nearly all actives have a fitted effect of over 55% in size. The note with it: P450-Glo CYP2C9 enzyme assay, luciferin luminescence; series mostly up to 57.4 µM; activity change, negative = inhibition: at the top concentration. The procedure, abridged:
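Luminescence, after 20 min with luciferin detection reagent, reflected CYP2C9 turnover during a 1 h NADPH-driven reaction at 37C. Enzyme-substrate mix contained 0.4% bovine serum albumin and was preincubated with compound 10 min at room temperature.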
As to `Cc1cc(Nc2ncc3cc(-c4c(Cl)cccc4Cl)c(=O)n(C)c3n2)ccc1F`, the Potency is 6.74 µM (active).

Take `COc1ccc(-n2[nH]c(=O)c3[nH]c4cc(Cl)ccc4c(=O)c3c2=O)c(C)c1`: the “activity change, negative = inhibition” value is 11.3%.

`CC(=O)NC[C@H]1CN(c2ccc(N3CCN(C(=O)CO)CC3)c(F)c2)C(=O)O1`: the “activity change, negative = inhibition” value was 0.665%.

For `CN(C)CCn1cc(S(=O)(=O)c2cccc(F)c2)c2cccnc21`, the “activity change, negative = inhibition” value was 19.3%.

As for `OC1CCC(Nc2ncc3nc(Nc4c(F)cc(F)cc4F)n([C@H]4CCOC4)c3n2)CC1` (stereo not given in full), the “activity change, negative = inhibition” value is -16.3%.

For `Cn1ncnc1COc1nn2c(-c3cc(F)ccc3F)nnc2cc1C(C)(C)C`, the Potency is 9.52 µM (active).

In the case of `CC[C@@](C)(Nc1ccnc(-c2c[nH]c3ncccc23)n1)C(=O)NCC(F)(F)F`, the Potency was 21.3 µM (active).

In the case of `CC(C)(C)NS(=O)(=O)c1cncc(-c2cc(F)c3nc(N)nn3c2)c1`, the “activity change, negative = inhibition” value was 0.87%.

On to `c1cc(OCCCN2CCCCC2)ccc1CN1CCCCC1`, for which the “activity change, negative = inhibition” value is 2.38%.

For `Oc1ccc2nc(CN3CCC(Cc4ccccc4F)CC3)[nH]c2c1`, the Potency was 10.7 µM (active).

On to `CCN(CC)Cc1ccc(C(=O)N(CCc2ccccc2OC)[C@@H]2CCNC2)cc1`, for which the “activity change, negative = inhibition” value was 3.26%.

For the compound `CS(=O)(=O)c1ccc([C@H](CC2CCCC2)C(=O)Nc2nccs2)cc1`, the Potency was 6.01 µM (active).

Take `CNS(=O)(=O)CC1CCC(N(C)c2ncnc3[nH]ccc23)CC1` (stereo not given): the “activity change, negative = inhibition” value was 18.7%.

On to `C=C(F)c1sc(CNCCCNc2cc(=O)c3ccccc3[nH]2)c(C)c1Br`, for which the Potency is 2.13 µM (active).

Take `CCC(CC)C(=O)Nc1sc2c(c1C#N)CCC(C(C)(C)CC)C2` (stereo not given): the Potency is 5.35 µM (active).

Consider `CCCC(=O)C1CCN(c2ncnc3c2CN(C(=O)c2ccc(-c4ccccc4)cc2)CC3)CC1`, for which the Potency was 3.01 µM (active).

Take `Cc1noc(-c2ccc(-c3ccc(CC(=O)O)cc3)cc2)c1NC(=O)O[C@H](C)c1ccccc1`: the Potency was 13.5 µM (active).

For the compound `CC1CCCCN1S(=O)(=O)c1ccc(N2CCCC2=O)cc1` (stereo not given), the Potency was 15.1 µM (active).

Take `C=CC(=O)Nc1cc(Nc2nccc(-c3c[nH]c4ccccc34)n2)c(OC)cc1N(C)CCN(C)C`: the Potency is 8.49 µM (active).

In the case of `O=S(=O)(NC1CCC(c2cc(F)ccc2F)(S(=O)(=O)c2ccc(Cl)cc2)CC1)C(F)(F)F` (stereo not given), the Potency was 0.425 µM (active).

As for `O=C(Nc1ccc(-c2ccncc2)cc1)N[C@H](CO)c1ccccc1`, the Potency was 10.7 µM (active).

With `COc1cc2ncnc(Nc3ccc(O)cc3)c2cc1OC`, the “activity change, negative = inhibition” value is -0.643%.

Turning to `Cn1nc(C(C)(C)C)cc1C(=O)NC(Cc1cccc(Cl)c1)C(=O)NCC#N` (stereo not given), the Potency is 15.1 µM (active).

As for `COc1cc(Nc2nc3ccccc3nc2NS(=O)(=O)c2ccc(NC(=O)c3ccc(OC)c(C)c3)cc2)cc(OC)c1`, the Potency was 3.79 µM (active).

Consider `Cc1ccc(S(=O)(=O)n2ccc(-c3c(-c4ccc(Cl)cc4)noc3C)n2)cc1`, for which the Potency is 5.35 µM (active).

In the case of `Cc1csc(NC(=O)c2ccc(COc3cccc(Cl)c3)o2)n1`, the Potency is 7.56 µM (active).

System in another test: not listed separately
As to the kind of experiment: Primary qHTS for inhibitors of nuclear receptor binding SET domain protein 2 (NSD2) in an isogenic RCH-ACV NSD2 p.E1099K mutant (9B) (AID 1645876; active = well fitted curve in the direction sought with a large enough effect; an effect the other way counts as inactive or inconclusive; note: nearly all actives have a fitted effect of over 70% in size; for activity change, negative = viability loss: % is set by controls: 0 for no effect and ±100 for the full control effect). To be noted: RCH-ACV (leukaemia line) NSD2 E1099K (9B) viability, CellTiter-Glo, 72 h; series mostly up to 44.9 µM; activity change, negative = viability loss: at the top concentration; outcome: at the top concentration.
In the case of `Cc1cc(Nc2ncc3cc(-c4c(Cl)cccc4Cl)c(=O)n(C)c3n2)ccc1F`, the Potency was 0.728 µM (active).

On to `CCC(CC)C(=O)Nc1sc2c(c1C#N)CCC(C(C)(C)CC)C2` (stereo not given), for which the result was inactive.

As to `CC1CCCCN1S(=O)(=O)c1ccc(N2CCCC2=O)cc1` (stereo not given), the “activity change, negative = viability loss” value is -16.8%.

Take `CC(=O)O[C@H]1C(=O)[C@@]2(C)[C@H]([C@H](OC(=O)c3ccccc3)[C@]3(O)C[C@H](OC(=O)[C@H](O)[C@@H](NC(=O)c4ccccc4)c4ccccc4)C(C)=C1C3(C)C)[C@]1(OC(C)=O)CO[C@@H]1C[C@@H]2O`: the Potency is 0.0069 µM (active).

The record behind these values is PubChem BioAssay (NCATS).
